Data reported in the supplement of paper PMC7411054.
Structures can show the parent of a compound that is named as a salt.

Test system: HepG2-ACTB-RAB5A
Test: phenotypically active (imaging signature differs from DMSO and reproducible) at any of 0.3-9 uM (binary (1 = active, 0 = inactive)); higher = active
Settings: treatment time: 24 h
Outline: (§1)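 The reporter lines, fifteen in total and built by gene editing in A549, HepG2 and WPMY1 cells, used BFP for segmentation alongside GFP and RFP/FusionRed markers. Each was treated at 0.3, 1, 3 or 9 µM for 24 h in four wells and then imaged live, with live-cell features normalised to solvent control wells. Deviation meant ≥3 of 4 wells beyond the 95th percentile of control Euclidean distances; reproducibility meant a median replicate Pearson correlation above the 95th percentile of non-replicates. Only conditions meeting both were scored as phenotypically active.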

Phenotypically active, active:
CC/C(=C(\CC)c1ccc(O)c(CN(CC)CC)c1)c1ccc(O)c(CN(CC)CC)c1 1
CC(C)COCC(CN(Cc1ccccc1)c1ccccc1)N1CCCC1 (stereo not drawn) [bepridil] 1
O=C(NOCC1CC1)c1ccc(F)c(F)c1Nc1ccc(I)cc1Cl 1
COc1ccc(CCNCc2ccc(OCc3ccc(Cl)nc3)c(OC)c2)cc1OC [SBE 13 hydrochloride] 1
N#C/C(=C(/N)Sc1ccc(N)cc1)c1ccccc1C(F)(F)F 1
CCCS(=O)(=O)Nc1ccc(F)c(C(=O)c2c[nH]c3ncc(Cl)cc23)c1F 1
COc1c(C=O)c(O)cc2c1C(=O)c1ccccc1C2=O [Damnacanthal] 1
C[C@H]1Oc2cc(cnc2N)-c2c(nn(C)c2C#N)CN(C)C(=O)c2ccc(F)cc21 1
CC(C)OC(=O)c1cc2c(OCC(O)CNC(C)(C)C)cccc2[nH]1 (stereo not drawn) 1
COc1ccccc1OCCNCC(O)COc1cccc2[nH]c3ccccc3c12 (stereo not drawn) [Carvedilol] 1
O=S(=O)(c1cccc2cnccc12)N1CCCNCC1 [fasudil] 1
Clc1ccccc1C(c1ccccc1)(c1ccccc1)n1ccnc1 [Clotrimazole] 1
CSc1ccc2c(c1)N(CCC1CCCCN1C)c1ccccc1S2 (stereo not drawn) [thioridazine] 1
CCCNCC(O)COc1ccccc1C(=O)CCc1ccccc1 (stereo not drawn) [propafenone] 1
COc1cc(N2CCC(N)CC2)ccc1Nc1ncc(Cl)c(-c2c[nH]c3ccccc23)n1 1
Cc1noc(C)c1-c1ccc2c(c1)nc(CCc1ccc(OCCCN(C)C)cc1)n2CCN1CCOCC1 1
Cc1cc(Nc2ccc(NC(=O)c3ccc(Nc4ccnc5ccccc45)cc3)cc2)nc(N)n1 1
Cc1ccc(NC2=CC(=O)c3sc(C)nc3C2=O)cc1 [Ryuvidine] 1
C[C@]1(O)C[C@@H](c2nc(-c3ccc4ccc(-c5ccccc5)nc4c3)c3c(N)nccn32)C1 [linsitinib] 1
O=C(O)C[C@H](O)C[C@H](O)/C=C/c1c(C2CC2)nc2ccccc2c1-c1ccc(F)cc1 [Pitavastatin calcium] 1
CN1[C@@H]2CC[C@H]1C[C@@H](OC(c1ccccc1)c1ccccc1)C2 [benztropine] 1
NS(=O)(=O)c1nn2cc(-c3ccccc3)nc2s1 1

Phenotypically active, inactive:
CNCCC(Oc1ccc(C(F)(F)F)cc1)c1ccccc1 (stereo not drawn) [fluoxetine] 0
Cn1cc(C2=C(c3ccc(Cl)cc3Cl)C(=O)NC2=O)c2ccccc21 0
COc1cc(OC)c2cc(-c3ccncc3)cnc2c1 [DMPQ dihydrochloride] 0
Cn1cc(CCn2cnc(-c3cnn(C)c3)c2-c2ccc(C#N)cc2)cn1 0
O=C(O)Cc1cccc(OCCCN(Cc2cccc(C(F)(F)F)c2Cl)CC(c2ccccc2)c2ccccc2)c1 [GW 3965 hydrochloride] 0
CCOP(=O)(OCC)C(=Cc1cc(C(C)(C)C)c(O)c(C(C)(C)C)c1)P(=O)(OCC)OCC 0
O=C([C@H](Cc1cccc(C(F)(F)F)c1)NS(=O)(=O)c1cc(F)c2c(c1)CCNC2)N1CCCC1 [(S)-PFI 2 hydrochloride] 0
Cc1noc(C)c1Cn1cc(C#N)c2cc(Oc3ccc(NC(=O)[C@@H]4CCCN4)cc3)ccc21 0
COc1ccc(CNC(=O)Nc2ncc([N+](=O)[O-])s2)cc1 0
CC(C)(C)c1ccc2cc(C#N)c(C#N)cc2c1 0
CCCCOc1cc(C(=O)NCCN(CC)CC)c2ccccc2n1 [cinchocaine] 0
O=C(O)[C@@H]1[C@H]2C[C@H]3c4[nH]c5ccccc5c4CCN3C[C@@H]2CC[C@@H]1O [Yohimbinic acid monohydrate] 0
COc1cc2ncnc(Nc3ccc(Cl)cc3F)c2cc1OC 0
Cc1ccc(NC(=O)c2cccc(N(C)C)c2)cc1NC(=O)c1ccc(O)cc1 0
COc1cc2c(cc1OCCCN1CCCC1)N=C(N)C21CCC1 0
CC#CC(=O)N1CCC[C@H]1c1nc(-c2ccc(C(=O)Nc3ccccn3)cc2)c2c(N)nccn12 [acalabrutinib] 0
NC(=O)c1cccc(-c2cc(Nc3ccc(OC(F)(F)F)cc3)ncn2)c1 0

Test system: HepG2-CANX-COX4
Test: as above
Settings: treatment time: 24 h
Outline: as §1

Phenotypically active, inactive:
CC/C(=C(\CC)c1ccc(O)c(CN(CC)CC)c1)c1ccc(O)c(CN(CC)CC)c1 0
CNCCC(Oc1ccc(C(F)(F)F)cc1)c1ccccc1 (stereo not drawn) [fluoxetine] 0
Cn1cc(C2=C(c3ccc(Cl)cc3Cl)C(=O)NC2=O)c2ccccc21 0
Cn1cc(CCn2cnc(-c3cnn(C)c3)c2-c2ccc(C#N)cc2)cn1 0
COc1ccc(CCNCc2ccc(OCc3ccc(Cl)nc3)c(OC)c2)cc1OC [SBE 13 hydrochloride] 0
CCOP(=O)(OCC)C(=Cc1cc(C(C)(C)C)c(O)c(C(C)(C)C)c1)P(=O)(OCC)OCC 0
O=C([C@H](Cc1cccc(C(F)(F)F)c1)NS(=O)(=O)c1cc(F)c2c(c1)CCNC2)N1CCCC1 [(S)-PFI 2 hydrochloride] 0
Cc1noc(C)c1Cn1cc(C#N)c2cc(Oc3ccc(NC(=O)[C@@H]4CCCN4)cc3)ccc21 0
COc1c(C=O)c(O)cc2c1C(=O)c1ccccc1C2=O [Damnacanthal] 0
COc1ccc(CNC(=O)Nc2ncc([N+](=O)[O-])s2)cc1 0
CC(C)(C)c1ccc2cc(C#N)c(C#N)cc2c1 0
CC(C)OC(=O)c1cc2c(OCC(O)CNC(C)(C)C)cccc2[nH]1 (stereo not drawn) 0
CCCCOc1cc(C(=O)NCCN(CC)CC)c2ccccc2n1 [cinchocaine] 0
CCCNCC(O)COc1ccccc1C(=O)CCc1ccccc1 (stereo not drawn) [propafenone] 0
O=C(O)[C@@H]1[C@H]2C[C@H]3c4[nH]c5ccccc5c4CCN3C[C@@H]2CC[C@@H]1O [Yohimbinic acid monohydrate] 0
COc1cc2ncnc(Nc3ccc(Cl)cc3F)c2cc1OC 0
Cc1ccc(NC(=O)c2cccc(N(C)C)c2)cc1NC(=O)c1ccc(O)cc1 0
Cc1cc(Nc2ccc(NC(=O)c3ccc(Nc4ccnc5ccccc45)cc3)cc2)nc(N)n1 0
Cc1ccc(NC2=CC(=O)c3sc(C)nc3C2=O)cc1 [Ryuvidine] 0
COc1cc2c(cc1OCCCN1CCCC1)N=C(N)C21CCC1 0
CC#CC(=O)N1CCC[C@H]1c1nc(-c2ccc(C(=O)Nc3ccccn3)cc2)c2c(N)nccn12 [acalabrutinib] 0
NC(=O)c1cccc(-c2cc(Nc3ccc(OC(F)(F)F)cc3)ncn2)c1 0

Phenotypically active, active:
CC(C)COCC(CN(Cc1ccccc1)c1ccccc1)N1CCCC1 (stereo not drawn) [bepridil] 1
COc1cc(OC)c2cc(-c3ccncc3)cnc2c1 [DMPQ dihydrochloride] 1
O=C(NOCC1CC1)c1ccc(F)c(F)c1Nc1ccc(I)cc1Cl 1
O=C(O)Cc1cccc(OCCCN(Cc2cccc(C(F)(F)F)c2Cl)CC(c2ccccc2)c2ccccc2)c1 [GW 3965 hydrochloride] 1
N#C/C(=C(/N)Sc1ccc(N)cc1)c1ccccc1C(F)(F)F 1
CCCS(=O)(=O)Nc1ccc(F)c(C(=O)c2c[nH]c3ncc(Cl)cc23)c1F 1
C[C@H]1Oc2cc(cnc2N)-c2c(nn(C)c2C#N)CN(C)C(=O)c2ccc(F)cc21 1
COc1ccccc1OCCNCC(O)COc1cccc2[nH]c3ccccc3c12 (stereo not drawn) [Carvedilol] 1
O=S(=O)(c1cccc2cnccc12)N1CCCNCC1 [fasudil] 1
Clc1ccccc1C(c1ccccc1)(c1ccccc1)n1ccnc1 [Clotrimazole] 1
CSc1ccc2c(c1)N(CCC1CCCCN1C)c1ccccc1S2 (stereo not drawn) [thioridazine] 1
COc1cc(N2CCC(N)CC2)ccc1Nc1ncc(Cl)c(-c2c[nH]c3ccccc23)n1 1
Cc1noc(C)c1-c1ccc2c(c1)nc(CCc1ccc(OCCCN(C)C)cc1)n2CCN1CCOCC1 1
C[C@]1(O)C[C@@H](c2nc(-c3ccc4ccc(-c5ccccc5)nc4c3)c3c(N)nccn32)C1 [linsitinib] 1
O=C(O)C[C@H](O)C[C@H](O)/C=C/c1c(C2CC2)nc2ccccc2c1-c1ccc(F)cc1 [Pitavastatin calcium] 1
CN1[C@@H]2CC[C@H]1C[C@@H](OC(c1ccccc1)c1ccccc1)C2 [benztropine] 1
NS(=O)(=O)c1nn2cc(-c3ccccc3)nc2s1 1
